Source: PubChem (National Center for Advancing Translational Sciences (NCATS))
Only some compounds are listed: those with a hit (about 9% of all), similar ones and a draw of the others.
12-LOX inh – Primary qHTS assay for inhibitors of human arachidonate 12S-lipoxygenase (ALOX12): Round 2; Polyunsaturated fatty acid lipoxygenase ALOX12 (Homo sapiens), P18054; purified 12hLO, xylenol orange hydroperoxide absorbance; Potency, µM (doses to about 108 µM), for the others: at the top dose activity change, negative = inhibition, hits mostly inhibitors; 580,000 compounds, 1.1% hits; note: % is set by controls: 0 for no effect and ±100 for the full control effect
Target sequence (P18054 whole entry, looked up): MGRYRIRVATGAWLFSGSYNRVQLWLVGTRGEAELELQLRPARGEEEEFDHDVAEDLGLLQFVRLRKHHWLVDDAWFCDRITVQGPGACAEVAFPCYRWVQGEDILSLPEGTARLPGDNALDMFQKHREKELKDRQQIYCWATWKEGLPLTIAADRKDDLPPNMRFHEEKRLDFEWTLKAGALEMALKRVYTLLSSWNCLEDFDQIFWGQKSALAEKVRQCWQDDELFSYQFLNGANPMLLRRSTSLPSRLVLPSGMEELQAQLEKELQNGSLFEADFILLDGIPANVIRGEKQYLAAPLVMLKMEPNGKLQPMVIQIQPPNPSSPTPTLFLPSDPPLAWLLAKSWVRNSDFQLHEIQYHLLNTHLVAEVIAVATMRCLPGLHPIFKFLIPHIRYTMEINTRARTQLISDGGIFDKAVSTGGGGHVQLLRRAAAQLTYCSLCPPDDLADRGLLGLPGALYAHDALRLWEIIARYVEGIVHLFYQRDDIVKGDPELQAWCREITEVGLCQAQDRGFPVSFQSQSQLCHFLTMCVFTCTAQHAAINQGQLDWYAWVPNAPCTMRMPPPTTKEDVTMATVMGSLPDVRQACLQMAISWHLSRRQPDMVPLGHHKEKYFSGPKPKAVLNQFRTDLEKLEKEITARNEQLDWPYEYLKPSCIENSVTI
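Purified human 12hLO at 150 nM in 25 mM Hepes, 0.01% Triton X-100, pH 7.0, preincubated 15 min at room temperature with compound. Reaction started with 40 uM arachidonic acid, 30 min at room temperature. Hydroperoxide measured by Fe-xylenol orange, 573/405 nm absorbance ratio.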
PLK1 PBD inh – qHTS for Inhibitors of PLK1-PDB (polo-like kinase 1 - polo-box domain): Primary Screen. 360,000 compounds, 2.8% hits. Plk1 PBD binding of FITC phosphopeptide, fluorescence polarization. Potency, µM, for the others: max response, negative = inhibition, most hits filed as inhibitors. AID 720504, 2013. Serine/threonine-protein kinase PLK1 (Homo sapiens), P53350; note: series mostly up to about 57 µM; % is set by controls: 0 for no effect and ±100 for the full control effect; nearly all actives have a fitted effect of over 65% in size
JMJD2A Tudor inh – qHTS Assay for Inhibitors of JMJD2A-Tudor Domain; Lysine-specific demethylase 4A (Homo sapiens), O75164; AlphaScreen JMJD2A-Tudor / H3K4me3 peptide binding; Potency, µM (doses to about 114 µM), without a hit: at the highest dose activity change, negative = inhibition, actives largely listed as inhibitors; 390,000 compounds, 4.4% hits; AID 504339, 2011; note: % is set by controls: 0 for no effect and ±100 for the full control effect; nearly all actives have a fitted effect of over 50% in size
BAZ2B block – qHTS Assay for Inhibitors of BAZ2B; Bromodomain adjacent to zinc finger domain protein 2B (Homo sapiens), Q9UIF8; AlphaScreen BAZ2B-H3K14Ac peptide displacement; Potency, µM (titrated, usually from 114 µM), for the others: top-dose activity change, negative = inhibition, actives largely listed as inhibitors; 360,000 compounds, 4.4% hits; AID 504333, 2011; note: % is set by controls: 0 for no effect and ±100 for the full control effect; nearly all actives have a fitted effect of over 60% in size
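BAZ2B (50 nM) with biotin-H3(5-23)K14Ac peptide (50 nM) in PBS pH 7.4, 0.01% Tween-20, preformed 30 min, then compound 30 min at room temperature; top concentration 110uM. AlphaScreen streptavidin donor/nickel chelate acceptor beads (10 ug/mL final), 20 min dark, signal read.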
G9a inh – qHTS Assay for Inhibitors of Histone Lysine Methyltransferase G9a; G9a H3K9 monomethylation, AlphaScreen, 2 h; Potency, µM (titrated, usually from 102 µM), without a hit: top-dose activity, negative = inhibition, actives largely listed as inhibitors; 350,000 compounds, 8.8% hits; note: % is set by controls: 0 for no effect and ±100 for the full control effect; nearly all actives have a fitted effect of over 75% in size
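G9a (20 nM) was preincubated 15 min with compound, then reacted 2 h at room temperature with 500 nM biotin-H3K9 peptide and 20 µM SAM. Monomethyl-H3K9 detected by AlphaScreen using anti-H3K9me1 antibody.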
HP1b binding inh – HTS for Inhibitors of HP1-beta Chromodomain Interactions with Methylated Histone Tails. Chromobox protein homolog 1 (Homo sapiens), P83916. Potency, µM (top dose mostly 114 µM), without a hit: at the highest dose activity change, negative = inhibition, hits mostly inhibitors. AlphaScreen HP1-beta / biotin-H3K9me3 peptide binding. 390,000 compounds, 0.56% hits; note: nearly all actives have a fitted effect of over 70% in size
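Compound inhibition of the preformed complex between 50 nM HP1-beta and 50 nM biotinylated H3K9me3 peptide was read by AlphaScreen. Buffer was PBS pH 7.4 with 0.01% Tween-20. Incubations ran 30 min at room temperature, with 10 ug/mL donor/acceptor beads.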
Starred values were filed as active, the others as inactive; ? = inconclusive; . = no result given; [ ] = dose if it differs, or a comment. Calls come from the whole dose curve; as a rule, active = well fitted curve in the direction sought with a large enough effect; inconclusive = small, poorly fitted or top-dose-only effect, or another doubt; inactive = no such curve, though single readings can be large; an effect the other way counts as inactive or inconclusive. Potency is the fitted concentration of half-maximal effect.

SMILES	12-LOX inh	PLK1 PBD inh	JMJD2A Tudor inh	BAZ2B block	G9a inh	HP1b binding inh
O=C(c1ccc(NC(=S)NCc2ccco2)cc1)N1CCOCC1	-12%	-20%	-7%	-18%	45µM*	10%
CCSc1ccc2nnc(-c3ccc(F)cc3)n2n1	?	-16%	8%	0%	18µM*	47%
O=C(O)c1cccc(-n2cccc2/C=C2/NC(=O)N(Cc3ccccc3F)C2=O)c1	?	-23%	-17%[11.4 µM]	50µM*	45µM*	-26%
Cc1cccc(NCc2n[nH]c(=S)n2-c2ccccc2)c1	?	-16%	-98%	?	?	-24%
Cc1ccc(OCCSc2ncnc3nc[nH]c23)cc1	22%	-2%	-6%	-7%	40µM*	36%
CCCC(NC(=O)COc1cc2c(c3oc(=O)c(C)c(C)c13)CCC(C)(C)O2)C(=O)O (stereo not given)	3%	8%	-18%	-2%	-2%	27%
CC(=O)c1cccc(NC(=O)CCS(=O)(=O)c2cccc3nsnc23)c1	?	24µM*	-27%[57.1 µM]	-4%	10µM*	-38%
O=C(NC1CCCCC1)N1CCC(OC2CCN(Cc3ccccc3)CC2)CC1	-12%	.	.	.	.	.
CCCn1c(C(C)Nc2nc(-c3ccc(C)cc3)cs2)nc2ccccc21 (stereo not given)	-16%	-14%	?	?	89µM*	-3%
CC(=O)c1cccc(NS(=O)(=O)c2cc3c(cc2C)n(C)c(=O)c(=O)n3C)c1	-25%	.	-4%	1%	-1%[59 µM]	33%
O=C(NC(=S)Nc1ccccc1N1CCN(C(=O)c2ccccc2)CC1)c1cccs1	16µM*	-7%	-23%	-11%	11%	6%
CC(C)c1cc(CN(C)C(=O)c2cc(COc3ccccc3)[nH]n2)on1	33%	.	.	.	.	.
COc1ccccc1NS(=O)(=O)c1cc([N+](=O)[O-])ccc1N/N=C/c1c(C)[nH]c2ccccc12	1%	14%	-7%	?	2%[12.7 µM]	-21%
CCC(C)CCCCCCCCCCC(=O)O (stereo not given)	11%	21µM*	50µM*	.	.	58%
O=C(N[C@H]1C[C@H]2C(=O)Nc3ccc(-c4cccs4)cc3C(=O)N2C1)c1ccccc1	7%[176 µM]	.	.	.	.	.
CCCCCOP(=O)(OCCCCC)C1(NS(=O)(=O)c2ccccc2)C=CC(=O)c2ccccc21 (stereo not given)	?	-9%	-29%	-2%	8.9µM*	?
C=C(C)COc1ccc2c(CC)cc(=O)oc2c1	-5%	13µM*	20µM*	71%	145%	36%
CC(NC(=O)C1CCN(S(=O)(=O)c2ccc3nc4c(c(C(=O)O)c3c2)CCCC4)CC1)c1ccccc1 (stereo not given)	?	-9%	-9%	-28%	40µM*	20%
Cc1cccc(N2CCN(C(=O)C3CCN(c4nnc(-n5cccc5)s4)CC3)CC2C)c1 (stereo not given)	154%	-13%	?	?	50µM*	-4%
COc1ccc(CCNC(=O)c2cccn2C)cc1	263%	0%	-21%	?	60%	43%
CC1CN(C(=O)C(C)N2CCN(c3cccc(Cl)c3)CC2)CC(C)O1 (stereo not given)	-10%	30µM*	63µM*	-3%	35%	?
S=c1[nH]nc(CNc2cccc(Cl)c2)o1	39%	?	-26%	-22%	18µM*	21%
CN(C)c1cccc(NC2=CC(=[N+]3CCOCC3)CC(C)(C)C2)c1	?	-14%	89µM*	?	11µM*	-7%
Cc1ccc(S(=O)(=O)N2CCCC2C(=O)Nc2nccs2)cc1 (stereo not given)	?	-5%	-3%	?	1%[59 µM]	13%
Cc1cc(Cl)ccc1NC(=O)CCn1ccn2nc3c(c2c1=O)CCCC3	16%	.	.	.	.	.
O=Cc1ccc(-c2ccc([N+](=O)[O-])cc2Cl)o1	1%	-1%	?	?	35µM*	-15%
CCn1c2c(c(=O)n1-c1ccccc1)CCN(CCCc1ccccc1)C2	28µM*	.	.	.	.	.
CCc1ccc(NC(=O)Nc2cn(C)c(=O)c3ccccc23)cc1	-14%	.	-13%	-11%	10µM*	31%
O=S(=O)(c1cccs1)N1CCN(c2ccccc2)CC1	1%	-8%	-7%	0%	12%	2%
O=C(O)CN1CCCC1=Nc1ccccc1	?	-1%	-15%	89µM*	?	38%
